{"source": "paper PMC4336329", "about": "(PLoS ONE, 2015)", "note": "Out of some 310,000 compounds screened, about 14,000 (4.5%) showed an effect of 50% or more. The effect is printed as a negative number. The sample as a whole holds a higher share of strong results than the screen did.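 Also: peak tail current of the secondary pulse compared with the same well before compound.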"}
{"biological_target": "human ether-à-go-go-related gene (hERG) potassium channel (human, UniProt Q12809)", "sequence (Q12809 whole entry, looked up)": "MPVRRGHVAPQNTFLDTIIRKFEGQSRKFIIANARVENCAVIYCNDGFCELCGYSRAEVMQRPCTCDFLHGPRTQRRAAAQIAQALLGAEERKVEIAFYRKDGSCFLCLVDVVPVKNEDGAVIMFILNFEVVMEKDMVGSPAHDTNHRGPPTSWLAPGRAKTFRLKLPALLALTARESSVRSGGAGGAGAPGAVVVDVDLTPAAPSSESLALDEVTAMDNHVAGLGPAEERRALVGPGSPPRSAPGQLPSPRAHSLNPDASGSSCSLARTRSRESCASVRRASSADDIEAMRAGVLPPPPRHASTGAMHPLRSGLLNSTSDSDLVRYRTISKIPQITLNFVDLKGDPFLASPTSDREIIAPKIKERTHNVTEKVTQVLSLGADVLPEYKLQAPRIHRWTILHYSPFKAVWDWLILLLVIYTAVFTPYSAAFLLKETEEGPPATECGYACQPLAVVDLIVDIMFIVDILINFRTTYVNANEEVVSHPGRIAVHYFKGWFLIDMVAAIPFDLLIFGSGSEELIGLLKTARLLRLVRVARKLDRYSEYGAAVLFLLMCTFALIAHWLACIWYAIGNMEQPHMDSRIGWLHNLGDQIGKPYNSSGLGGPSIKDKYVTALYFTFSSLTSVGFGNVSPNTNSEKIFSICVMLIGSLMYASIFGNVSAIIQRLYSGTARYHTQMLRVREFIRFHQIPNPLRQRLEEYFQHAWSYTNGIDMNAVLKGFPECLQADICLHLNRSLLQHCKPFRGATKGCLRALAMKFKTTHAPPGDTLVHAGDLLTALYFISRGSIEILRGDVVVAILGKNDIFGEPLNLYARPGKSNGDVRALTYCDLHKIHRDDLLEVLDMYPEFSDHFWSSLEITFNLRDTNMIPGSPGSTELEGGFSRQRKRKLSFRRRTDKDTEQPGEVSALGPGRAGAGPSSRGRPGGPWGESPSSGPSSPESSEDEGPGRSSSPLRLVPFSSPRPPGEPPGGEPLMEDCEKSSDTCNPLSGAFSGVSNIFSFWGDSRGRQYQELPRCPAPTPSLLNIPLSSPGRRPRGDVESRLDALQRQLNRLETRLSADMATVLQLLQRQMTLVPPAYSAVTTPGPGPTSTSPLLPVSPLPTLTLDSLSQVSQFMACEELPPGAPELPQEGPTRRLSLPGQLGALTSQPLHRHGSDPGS", "test": "primary screen, population patch clamp on CHO cells stably expressing hERG; higher = less effect of the substance", "units": {"hERG current change (%, negative = inhibition) at 10uM": "%"}}
{"smiles": "COc1ccc(-c2nc(-c3ccc(NC(=O)c4ccncc4)cc3)no2)cc1OC", "hERG current change (%, negative = inhibition) at 10uM": 7.54}
{"smiles": "CCSC(=S)c1c(C)[nH]n(-c2ccccc2)c1=O", "hERG current change (%, negative = inhibition) at 10uM": 12.9}
{"smiles": "O=C(CCc1nc2ccccc2s1)N1CCN(S(=O)(=O)c2cccs2)CC1", "hERG current change (%, negative = inhibition) at 10uM": -66.7}
{"smiles": "Cc1nn(-c2ccccc2)c(C)c1-c1cc(C(=O)N/N=C/c2cccnc2)[nH]n1", "hERG current change (%, negative = inhibition) at 10uM": -18.7}
{"smiles": "CN(C)CCNC(=O)Cn1ccc2cc(S(=O)(=O)N3CCCCC3)ccc21", "hERG current change (%, negative = inhibition) at 10uM": 8.47}
{"smiles": "COc1cc2c(cc1OC)C(=S)NC1(CCCC1)C2", "hERG current change (%, negative = inhibition) at 10uM": 9.36}
{"smiles": "OC(CN=c1sc2ccccc2n1CC(O)COc1ccccc1)COc1ccccc1", "note": "(stereo not shown)", "hERG current change (%, negative = inhibition) at 10uM": -1.46}
{"smiles": "N#CC(C#N)=Cc1cnc(N2CCN(c3ccccc3)CC2)s1", "hERG current change (%, negative = inhibition) at 10uM": 23}
{"smiles": "CC1=NN(c2ccccc2)C(=O)C1/C=C1\\C(=O)NC(=O)N(c2cc(C)cc(C)c2)C1=O", "note": "(stereo not shown)", "hERG current change (%, negative = inhibition) at 10uM": 6.47}
{"smiles": "CCOc1ccc2ccccc2c1CNCCc1ccc(S(N)(=O)=O)cc1.Cl", "hERG current change (%, negative = inhibition) at 10uM": -73.1}
{"smiles": "O=C(CCCN1C(=O)/C(=C/c2cccs2)SC1=S)Nc1cc([N+](=O)[O-])ccc1O", "hERG current change (%, negative = inhibition) at 10uM": 21.1}
{"smiles": "COc1ccc(OC)c(CNC(=O)Cn2nc(C)c3c(C)n(-c4ccc(C)cc4)nc3c2=O)c1", "hERG current change (%, negative = inhibition) at 10uM": 3.27}
{"smiles": "COc1cc(CN2CCN(Cc3ccc(C)cc3)CC2)c([N+](=O)[O-])cc1OC.O=C(O)C(=O)O", "hERG current change (%, negative = inhibition) at 10uM": -77.2}
{"smiles": "C(#Cc1ccccc1)CN1CCOCC1.Cl", "hERG current change (%, negative = inhibition) at 10uM": 22.9}
{"smiles": "CC(=O)NCCn1c(SCC(=O)NCc2ccco2)nc2ccccc2c1=O", "hERG current change (%, negative = inhibition) at 10uM": -23.9}
{"smiles": "Cc1ccc(C2c3[nH]c4ccccc4c3C[C@H]3C(=O)N(c4ccccc4C(=O)N4CCC[C@@H]4C(=O)O)C(=O)N23)cc1", "note": "(stereo partly shown)", "hERG current change (%, negative = inhibition) at 10uM": -0.654}
{"smiles": "CCCCN(CC)Cc1ccc(CNC(=O)Nc2ccc(F)cc2)o1", "hERG current change (%, negative = inhibition) at 10uM": -32.1}
{"smiles": "CCN(CC)S(=O)(=O)c1ccc(N2CCN(C)CC2)c(NC(=O)COc2ccc(F)cc2Cl)c1", "hERG current change (%, negative = inhibition) at 10uM": -59}
{"smiles": "CNC(=S)N(CCc1cccc(C)c1)Cc1cc2cc(OC)c(OC)cc2[nH]c1=O", "hERG current change (%, negative = inhibition) at 10uM": -16.7}
{"smiles": "NS(=O)(=O)c1cc(C(=O)OCC(=O)Nc2ccccc2[N+](=O)[O-])ccc1Cl", "hERG current change (%, negative = inhibition) at 10uM": -6.13}
{"smiles": "CCCCCOc1ccc(Br)cc1/C(C)=N/NC1=NCCN1", "hERG current change (%, negative = inhibition) at 10uM": -70.1}
{"smiles": "COC(=O)c1cc(S(=O)(=O)NCC2CCN(Cc3ccc(Cl)cc3)CC2)c[nH]1", "hERG current change (%, negative = inhibition) at 10uM": -71.2}
{"smiles": "O=C(CN(Cc1ccccc1)C(=O)CNS(=O)(=O)c1ccccc1)NCc1ccco1", "hERG current change (%, negative = inhibition) at 10uM": -0.255}
{"smiles": "Cc1cccc(N(CC(=O)N2CCCC2)S(=O)(=O)c2ccccc2)c1", "hERG current change (%, negative = inhibition) at 10uM": -34.7}
{"smiles": "CCc1ccc(CN(C(=O)c2cc3ccccc3oc2=O)C2CCS(=O)(=O)C2)cc1", "note": "(stereo not shown)", "hERG current change (%, negative = inhibition) at 10uM": -56.5}
{"smiles": "COc1cccc(N2CCN(C(=O)c3cc(C)oc3C)CC2)c1", "hERG current change (%, negative = inhibition) at 10uM": 6.8}
{"smiles": "O=C(O)C(=O)O.c1ccc2c(OCCCN3CCCCCC3)cccc2c1", "hERG current change (%, negative = inhibition) at 10uM": -65.8}
{"smiles": "COc1ccc(C)cc1NC(=O)C(OC(=O)C1CC1)c1ccccc1", "note": "(stereo not shown)", "hERG current change (%, negative = inhibition) at 10uM": -12}
{"smiles": "O=C(Nc1ccc(N2CCOCC2)cc1)c1cccc(S(=O)(=O)N2CCC(Cc3ccccc3)CC2)c1", "hERG current change (%, negative = inhibition) at 10uM": 2.84}
{"smiles": "CCOC(=O)c1c(-c2ccccc2)csc1NC(=O)CCN1CCOCC1.O=C(O)C(=O)O", "hERG current change (%, negative = inhibition) at 10uM": -33.2}
{"smiles": "CCn1c(Cc2ccccc2)nnc1SCC(=O)c1cccc([N+](=O)[O-])c1", "hERG current change (%, negative = inhibition) at 10uM": -24}
{"smiles": "FC(F)(F)c1cc(Oc2ccc(Cl)cc2)ncc1-c1nnc(-c2ccc(Cl)cc2)o1", "hERG current change (%, negative = inhibition) at 10uM": 5.81}
{"smiles": "O=[N+]([O-])c1ccccc1S(=O)(=O)Nc1ccc(S(=O)(=O)N2CCOCC2)cc1", "hERG current change (%, negative = inhibition) at 10uM": 14.7}
{"smiles": "COc1ccc(-c2cc(C(F)F)nc(-n3nc(C)cc3C)n2)cc1", "hERG current change (%, negative = inhibition) at 10uM": 11.7}
{"smiles": "Cc1cccn2c(=O)c3cc(C#N)c(=O)n(CCCN4CCOCC4)c3nc12", "hERG current change (%, negative = inhibition) at 10uM": -60.7}
{"smiles": "Cc1ccc(N(CC(=O)NCCc2ccccc2)C(=O)c2csnn2)cc1", "hERG current change (%, negative = inhibition) at 10uM": -15.4}
{"smiles": "O=C(NC(=S)NCCN1CCOCC1)c1ccc(F)cc1", "hERG current change (%, negative = inhibition) at 10uM": -4.01}
{"smiles": "COc1cccc(-n2c(O)c(C=NCc3ccccn3)c3ccccc3c2=O)c1", "hERG current change (%, negative = inhibition) at 10uM": -26.2}
{"smiles": "CC[C@@H]1CN(C)[C@H]2Cc3c([nH]c4ccccc34)C(=O)C[C@@H]1[C@@H]2C(=O)OC", "hERG current change (%, negative = inhibition) at 10uM": 11.8}
{"smiles": "CN(C)S(=O)(=O)c1cccc(C(=O)Nc2ccc(S(=O)(=O)N3CCCC3)cc2)c1", "hERG current change (%, negative = inhibition) at 10uM": 25.5}
{"smiles": "CN(C)CCCN(C(=O)c1ccc(Br)s1)c1nc2cc3c(cc2s1)OCCO3.Cl", "hERG current change (%, negative = inhibition) at 10uM": -33.9}
{"smiles": "Cc1cc2cc(CCNC(=O)CC(C)(C)C)c(=O)[nH]c2cc1C", "hERG current change (%, negative = inhibition) at 10uM": 7.53}
{"smiles": "O=C1CC2(CCCC2)Oc2ccccc21", "hERG current change (%, negative = inhibition) at 10uM": 3.39}
